Measured values as given in the supplement of paper PMC12645437, “Orthogonal IMiD-Degron Pairs Induce Selective Protein Degradation in Cells” (ACS Chemical Biology, 2025).
Over roughly 8,300 sequences, “log2 fold change of degron read counts, EGFP-low vs EGFP+ sorted cells (limma voom), compound-induced degradation” has its median near -1.1; the highest 2% begin near 3.2. The sample as a whole holds a higher share of the highest values than the screen did.

T1: CRBN, Q96SW2
T1 chain: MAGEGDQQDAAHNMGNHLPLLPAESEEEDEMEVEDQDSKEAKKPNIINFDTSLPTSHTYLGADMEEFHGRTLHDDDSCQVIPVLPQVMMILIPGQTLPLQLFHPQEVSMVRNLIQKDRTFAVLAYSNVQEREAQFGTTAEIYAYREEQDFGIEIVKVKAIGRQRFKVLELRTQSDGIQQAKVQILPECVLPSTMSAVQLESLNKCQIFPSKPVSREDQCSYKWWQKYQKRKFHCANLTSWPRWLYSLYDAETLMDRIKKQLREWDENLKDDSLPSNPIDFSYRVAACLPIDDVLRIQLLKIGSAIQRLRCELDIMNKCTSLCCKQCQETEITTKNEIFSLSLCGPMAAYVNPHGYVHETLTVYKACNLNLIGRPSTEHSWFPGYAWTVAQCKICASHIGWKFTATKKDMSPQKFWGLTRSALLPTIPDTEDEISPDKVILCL


Target: T1, CRBN, Q96SW2
Assay: log2 fold change of degron read counts, EGFP-low vs EGFP+ sorted cells (limma voom), compound-induced degradation; higher = more compound-induced degradation of the degron-EGFP fusion; degrons are variants of IKZF1/3 zinc finger 2; compound dose not given here
Details: Jurkat, 18 h
[1] = compound: compound 19 (5-tert-butyl-thalidomide)
[2] = compound: compound 22 (5-morpholino-thalidomide)
[3] = compound: compound 33 (diphenyl IMiD analogue)
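Further: pooled lentiviral library of zinc finger degron-EGFP fusions in mCherry-positive Jurkat cells, FACS-sorted after compound exposure, with degron abundance counted by next-generation sequencing.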

| Sequence | log2 fold change of degron read counts [1] | log2 fold change of degron read counts [2] | log2 fold change of degron read counts [3] | log2 fold change of degron read counts (compound: thalidomide) |
| --- | --- | --- | --- | --- |
| FGCPQCGAFFTQKGNLLRHIKL [46F_47G_49P_50Q_52G_53A_54F_55F_67L_, Q9UKT9] | -0.126 | -1.28 | 2.09 | -1.62 |
| FRCSVCGHMFTQKGNLLRHIKL [46F_47R_49S_50V_52G_53H_54M_55F_67L_, Q9UKT9] | -2.17 | -2.3 | -2.41 | -2.23 |
| FVCNVCGAWFTQKGNLLRHIKL [46F_47V_49N_50V_52G_53A_54W_55F_67L_, Q9UKT9] | -2.28 | -1.99 | -1.2 | -1.25 |
| LTCNQCGFLCTQKGNLLRHIKL [46L_47T_49N_50Q_52G_53F_54L_55C_67L_, Q9UKT9] | -2.17 | -2.63 | -2.25 | -1.91 |
| FFCPVCGAGFTQKGNLLRHIKL [46F_47F_49P_50V_52G_53A_54G_55F_67L_, Q9UKT9] | 3.15 | 2.03 | 1.8 | 0.528 |
| FVCPVCGAGFTQKGNLLRHIKL [46F_47V_49P_50V_52G_53A_54G_55F_67L_, Q9UKT9] | 0.554 | 2.67 | 1.71 | 2.79 |
| FRCPVCGAGFTQKGNLLRHIKL [46F_47R_49P_50V_52G_53A_54G_55F_67L_, Q9UKT9] | 2.32 | 1.95 | 2.25 | 1.72 |
| FQCPVCGAGFTQKGNLLRHIKL [46F_47Q_49P_50V_52G_53A_54G_55F_67L_, Q9UKT9] | 2.21 | 2.03 | 1.81 | 3.38 |
| FYCPVCGAGFTQKGNLLRHIKL [46F_47Y_49P_50V_52G_53A_54G_55F_67L_, Q9UKT9] | 3.05 | 2.07 | 2.22 | -0.0832 |
| FCCPVCGAGFTQKGNLLRHIKL [46F_47C_49P_50V_52G_53A_54G_55F_67L_, Q9UKT9] | 2.96 | 1.65 | 1.8 | 1.26 |
| FGCPVCGAGFTQKGNLLRHIKL [46F_47G_49P_50V_52G_53A_54G_55F_67L_, Q9UKT9] | 3.26 | 1.13 | 2.32 | 0.332 |
| FHCPVCGAGFTQKGNLLRHIKL [46F_47H_49P_50V_52G_53A_54G_55F_67L_, Q9UKT9] | 2.85 | 1.03 | 2.35 | -0.326 |
| FACPVCGAGFTQKGNLLRHIKL [46F_47A_49P_50V_52G_53A_54G_55F_67L_, Q9UKT9] | 3.42 | 1.04 | 0.678 | 0.677 |
| LHCNQCGFWCTQKGNLLRHIKL [46L_47H_49N_50Q_52G_53F_54W_55C_67L_, Q9UKT9] | -0.827 | -1.3 | -1.08 | -0.88 |
| FRCPICGHHFTQKGNLLRHIKL [46F_47R_49P_50I_52G_53H_54H_55F_67L_, Q9UKT9] | -2.39 | -2.52 | -1.52 | -1.56 |
| FYCEICGANFTQKGNLLRHIKL [46F_47Y_49E_50I_52G_53A_54N_55F_67L_, Q9UKT9] | 3.74 | 3.68 | 2.63 | 1.54 |
| FNCEICGANFTQKGNLLRHIKL [46F_47N_49E_50I_52G_53A_54N_55F_67L_, Q9UKT9] | 2.42 | 0.457 | -0.158 | -0.463 |
| FACEICGANFTQKGNLLRHIKL [46F_47A_49E_50I_52G_53A_54N_55F_67L_, Q9UKT9] | 2.93 | 1.89 | 1.07 | 0.575 |
| FWCEICGANFTQKGNLLRHIKL [46F_47W_49E_50I_52G_53A_54N_55F_67L_, Q9UKT9] | 3.41 | 3.78 | 2.28 | 1.57 |
| FFCEICGANFTQKGNLLRHIKL [46F_47F_49E_50I_52G_53A_54N_55F_67L_, Q9UKT9] | 3.08 | 3.63 | 1.75 | 1.6 |
| FTCEICGANFTQKGNLLRHIKL [46F_47T_49E_50I_52G_53A_54N_55F_67L_, Q9UKT9] | 0.227 | 1.78 | 1.46 | 2.43 |
| FSCEICGANFTQKGNLLRHIKL [46F_47S_49E_50I_52G_53A_54N_55F_67L_, Q9UKT9] | 2.11 | 1.59 | 1.31 | 0.441 |
| FKCEICGANFTQKGNLLRHIKL [46F_47K_49E_50I_52G_53A_54N_55F_67L_, Q9UKT9] | -1.06 | -1.95 | -2.41 | -0.806 |
| FLCEICGANFTQKGNLLRHIKL [46F_47L_49E_50I_52G_53A_54N_55F_67L_, Q9UKT9] | 0.58 | -0.667 | 1.21 | 1.75 |
| FGCEICGANFTQKGNLLRHIKL [46F_47G_49E_50I_52G_53A_54N_55F_67L_, Q9UKT9] | 1.01 | 0.765 | 1.12 | 0.771 |
| FQCEICGANFTQKGNLLRHIKL [46F_47Q_49E_50I_52G_53A_54N_55F_67L_, Q9UKT9] | 0.735 | 1.47 | 1.94 | 3.59 |
| FECEICGANFTQKGNLLRHIKL [46F_47E_49E_50I_52G_53A_54N_55F_67L_, Q9UKT9] | 0.0673 | -1.05 | 2.35 | 2.43 |
